# Hits are enriched below; roughly 6.6% of the tested compounds scored in any of these assays.
# FBA Mtb inh: inhibits M. tuberculosis FBA enzyme; P9WQA3; purified M. tuberculosis FBA, fluorescence read-out; inhibition, % at 1 µM; actives 2.3% (n = 360,000); AID 588726; in the data active = inhibition above about 27%;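 also: 0% = vehicle and 100% = reference inhibitor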
# Target sequence (P9WQA3 whole entry, looked up): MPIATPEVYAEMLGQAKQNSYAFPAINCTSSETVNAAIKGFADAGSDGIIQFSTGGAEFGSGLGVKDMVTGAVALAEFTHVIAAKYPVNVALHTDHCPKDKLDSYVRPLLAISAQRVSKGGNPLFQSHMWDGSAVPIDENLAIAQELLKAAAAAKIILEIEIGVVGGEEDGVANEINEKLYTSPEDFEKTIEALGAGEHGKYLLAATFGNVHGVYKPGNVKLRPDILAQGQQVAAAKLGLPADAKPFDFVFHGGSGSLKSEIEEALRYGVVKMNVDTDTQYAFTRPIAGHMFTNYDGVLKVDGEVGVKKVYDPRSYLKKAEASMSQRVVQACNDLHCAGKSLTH
# BoNT-A LC inh2: inhibitors of Botulinum neurotoxin A light chain protease. multiplex microsphere protease substrate cleavage, flow cytometry. inhibition, % at 10 µM. actives 0.17% (n = 360,000). AID 588499; also: plate controls were buffer without enzyme for full effect and enzyme alone for no effect
# Anthrax LF prot: blocks Bacillus anthracis lethal factor protease | AID 588501 | inhibition, % at 10 µM | actives 0.12% (n = 360,000) | multiplex microsphere protease cleavage assay, LF | P15917; also: plate controls were buffer without enzyme for full effect and enzyme alone for no effect
# Bead autofluor: counter-screen for toxin protease inhibitors: compound fluorescence | compound autofluorescence counterscreen, microsphere flow cytometry; stronger effect = higher value | fluorescence intensity (no concentration beside the values) | actives 3.1% (n = 360,000) | AID 624483; in the data active = fluorescence intensity above about 16000; inconclusive = no clear call, values can overlap the other calls
# GDH-TPI counter: counter-screen for M. tuberculosis FBA inhibitors: GDH-TPI coupled enzymes | AID 588335 | actives 1.2% (n = 360,000) | inhibition, % at 4.8 µM | GDH-TPI coupled enzyme counterscreen, NADH absorbance; in the data active = inhibition above about 30%;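 also: 0% = DMSO wells and 100% = wells lacking the enzyme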
# BoNT F protease: BoNT F light chain protease inhibition | Multiplex microsphere protease cleavage assay, flow cytometry | inhibition, % at 10 µM | actives 0.22% (n = 360,000) | AID 588497; in the data active = inhibition above about 35%, passing the limit was not always enough; inconclusive = no clear call, values can overlap the other calls; also: plate controls were buffer without enzyme for full effect and enzyme alone for no effect
# Starred values were filed as active, the others as inactive; ? = inconclusive; / = no result given; + = active, no number. Rule as the data show it, unless noted: active = inhibition above about 30%; inconclusive = no clear call, values can overlap the other calls; inactive = below that.
SMILES,FBA Mtb inh,BoNT-A LC inh2,Anthrax LF prot,Bead autofluor,GDH-TPI counter,BoNT F protease
CC(=O)c1ccccc1N(C(=O)Cn1nnc2ccccc21)C(C(=O)NCC1CCCO1)c1ccc(N2CCOCC2)cc1 (stereo not drawn),-2.3,-1.7,-1.6,3309,4.1,-3.4
CCCCCn1c(CN(C)Cc2ccccc2)nc2c1c(=O)n(C)c(=O)n2C,1.0,-1.2,-4.7,23164*,-9.7,-2.2
CCCOc1ccc(NC(=O)CC2C(=O)N(CC)C(=S)N2Cc2cccs2)cc1 (stereo not drawn),-2.0,-3.7,-3.7,21389*,0.0,-7.8
O=C(CSc1nnc2n(C3CCCCC3)c(=O)c3ccccc3n12)OC1CCCCC1,1.7,-1.8,0.3,19972*,-2.5,-3.8
COc1ccc(CCNC(=O)COC(=O)c2ccc(C)s2)cc1,1.6,0.9,2.1,4055,-2.9,-2.0
C#Cc1ccc(NC(=O)C2(C)CCN2C(=O)c2cc(C)n(C)n2)cc1 (stereo not drawn),1.8,0.6,4.4,3764,-2.6,-1.6
O=C(NCCCN1CCOCC1)C(=O)NCC1OCCN1S(=O)(=O)c1ccc(Cl)cc1 (stereo not drawn),2.9,-0.1,-9.7,2845,11.0,-4.9
CN(C)Cc1c(C(=O)N/N=C/c2cccs2)nnn1-c1nonc1N,2.3,-0.3,9.9,2887,25.6,-2.1
CC(C)NC(=O)c1ccc2c(c1)N(CC(=O)N1CCCC1)C(=O)C(C)(C)O2,-3.4,-4.3,-1.1,3702,-16.8,?
S=C(NCCCCN(Cc1ccc(Cl)cc1)c1ccc(Br)cn1)NCCCc1cnc[nH]1,-3.7,-0.5,-5.5,3860,0.0,-19.8
Cc1ccc(Cc2c(C)nc3nc(SCC(=O)N4CCC5(CC4)OCCO5)nn3c2C)cc1,4.1,-0.4,-13.3,6290,10.4,2.5
CC(=O)c1ccc(NC(=O)CN(C)CC(=O)Nc2cccc(F)c2)cc1,-1.2,0.2,-2.0,4046,-1.2,2.1
CCCCn1c(N)c(Sc2ccc(Cl)cc2)c(=O)[nH]c1=O,1.2,2.1,0.1,19647*,-5.6,4.0
CCOc1ccccc1CN1C(=O)c2ccccc2C1C(=O)NC(C)CC (stereo not drawn),0.8,-1.1,0.0,9354,5.5,-8.4
COc1cc(/C=N/Nc2nc(=O)[nH]nc2C)cc([N+](=O)[O-])c1O,-11.5,-0.4,-9.6,3885,38.0*,2.1
CCCCNC(=O)CSc1nc2ccccc2c(=O)n1C1CCCC1,2.6,1.6,-3.1,19876*,-8.2,-0.6
CCCn1c(SCC(=O)N2CCCC2)nc2c1c(=O)n(C)c(=O)n2C,-2.0,?,-3.0,22149*,5.8,-0.9
O=C(O)CCc1ccc(-c2ccccc2)n1Cc1ccco1,11.9,0.0,5.1,3621,18.7,11.3
Cc1cc(N2CCOCC2)nc2ccc(Cl)cc12,15.3,-0.2,-8.8,4503,9.5,?
Cn1c(C(C(=O)NCC2CCCO2)N(C(=O)Cn2nnc3ccccc32)C2CCCCC2)nc2ccccc21 (stereo not drawn),0.1,-1.5,-0.2,21506*,-7.6,-0.8
CCOC(=O)C1=NN(C(C)=O)C2C(=O)N(CC)C(=O)C12 (stereo not drawn),0.7,/,/,/,-13.1,/
COc1ccc(OCc2ccc(C(=O)NN)cc2)cc1,-1.1,-0.3,-0.9,19696*,-3.5,-2.9
Cc1ccc(CNc2ncc(-c3ccccc3)n2C)o1,3.1,-0.6,1.2,4543,7.5,-1.0
C=C(C)c1ccc(C(C)(C)NC(=O)NCc2ccco2)cc1,1.9,-0.2,-2.9,2224,7.8,-11.4
CCCCC(=O)Nc1ccc(C(=O)Nc2nnc(COC)s2)cc1,-0.9,3.2,-9.4,21834*,5.6,3.0
SMILES,FBA Mtb inh,BoNT-A LC inh2,Anthrax LF prot,Bead autofluor,GDH-TPI counter,BoNT F protease
COc1ccccc1NC(=O)Cn1nc(C(F)(F)F)c2c1CCCC2,-0.6,-1.7,1.5,25001*,12.7,-3.0
CC(C)(C)S(=O)(=O)N1C[C@@H]2CC/C=C\C/C=C\2[C@H]1CCO,-1.1,-0.1,-1.8,3567,-15.6,1.5
CCOCc1nnc(NC(=O)CSCc2ccccc2)s1,-2.9,?,-1.9,20554*,2.9,4.5
Cc1nc(-c2cccs2)ccc1C(=O)O,6.4,0.7,-3.5,4068,-6.8,-1.8
CC(c1cccs1)N(C(=O)Nc1ccccc1)C1CCCCC1 (stereo not drawn),-1.1,1.3,-0.1,21824*,8.7,3.1
O=C1CC(N2CCN(C/C=C/c3ccccc3)CC2)C(=O)N1Cc1ccc(N2CCCC2=O)cc1 (stereo not drawn),-0.6,0.4,-7.3,19939*,2.4,-2.5
COCC(C)NC(=O)c1cccc([N+](=O)[O-])c1 (stereo not drawn),2.9,0.2,-0.3,4165,-2.5,-1.6
OC1(c2ccccc2)c2ccccc2-c2ncccc21 (stereo not drawn),2.1,0.2,-2.4,4282,-1.9,-0.2
Cc1ccc(CC(=O)NCC(C)C)cc1,-0.1,1.3,1.0,22914*,0.7,3.1
CN1CCCCC1(C)C(=O)NCc1ccc(C(C)(C)C)cc1 (stereo not drawn),1.7,-0.2,-8.8,3033,7.3,0.6
COc1ccc(CCN2CC(O)=C(c3nc(C)cs3)C2=N)cc1OC,-1.2,0.2,3.2,23439*,17.2,0.3
NS(=O)(=O)c1ccc(CNC(=O)/C=C/c2cccc([N+](=O)[O-])c2)cc1,-2.1,-15.9,-22.6,19057*,7.5,-65.7
Cc1ccccc1-n1nc(C)c2cc(C(=O)N3CCOCC3)sc21,-1.1,?,-0.6,23082*,4.6,0.7
Clc1ccc(Nc2ncn[nH]2)cc1,4.0,-0.1,1.0,23107*,1.3,-2.2
NC(=O)c1ccsc1NC(=O)COC(=O)c1ccccn1,0.8,-0.3,0.0,3947,-1.0,-6.8
C/C(=N\O)c1ccc(Cl)cc1Cl,0.8,-0.5,-3.7,4459,4.0,-7.7
O=[N+]([O-])c1c(NCCO)cc(N2CCCCCC2)c2nonc12,-11.0,-4.0,100.1*,3454,26.6,?
COC(=O)c1ccc(CSc2ncnc3c2sc2nc(N4CCOCC4)c4c(c23)CCCC4)o1,4.4,?,?,?,31.8*,0.7
COc1ncccc1C(=O)NCC(CC(=O)O)c1ccccc1 (stereo not drawn),-3.4,-1.7,-8.1,16335*,17.2,-5.6
COc1ccc(N/C(N)=N/c2nc(CSc3ccc(C)cc3)cc(=O)[nH]2)cc1,1.2,-0.1,0.2,3445,15.7,14.7
CS(=O)(=O)N1N=C(c2ccccc2)CC1c1ccc2nccnc2c1 (stereo not drawn),-1.6,3.3,1.3,10220,0.7,9.5
OCCC1CN(CCCn2cccn2)CCN1C1CCCCC1 (stereo not drawn),2.5,0.1,-1.6,4205,0.3,-4.8
CC(C)c1[nH]nc2c1C(c1ccco1)C(C#N)=C(N)O2 (stereo not drawn),5.3,-1.7,0.8,3262,5.4,-1.6
O=C(Nc1ccc(Cl)cc1)c1ccc(-n2cncn2)c([N+](=O)[O-])c1,1.1,-5.1,-1.5,24392*,-7.3,-9.2
O=C(c1ccccc1)c1c2c(cc3sc4ccccc4[n+]13)-c1cccc3cccc-2c13,-5.0,73.3*,1.5,6966,13.0,-15.9
COc1ccc([C@H]2C[C@@H](O)[C@H](n3cc(COC(=O)c4ccccc4)nn3)CN2C(=O)c2cccs2)cc1,-1.5,-0.1,-3.4,4038,4.3,-2.2

# Source: PubChem BioAssay
